Among the data in PubChem BioAssay AID485347 (National Center for Advancing Translational Sciences (NCATS), 2010) are potentiation values, retold here.

SMILES strings stand for the structures. The whole screen tested about 340,000 compounds, of which about 1,200 (0.35%) were called active. The entries come from a sample that favours actives as a whole. Unmarked numbers belong to inactive results.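 The calls were made as follows: active = potentiation over 3 SD above the plate norm (cut at about 30% in these data); inactive = the rest.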

Sequence of D(2) dopamine receptor (Homo sapiens) (P14416 whole entry, looked up): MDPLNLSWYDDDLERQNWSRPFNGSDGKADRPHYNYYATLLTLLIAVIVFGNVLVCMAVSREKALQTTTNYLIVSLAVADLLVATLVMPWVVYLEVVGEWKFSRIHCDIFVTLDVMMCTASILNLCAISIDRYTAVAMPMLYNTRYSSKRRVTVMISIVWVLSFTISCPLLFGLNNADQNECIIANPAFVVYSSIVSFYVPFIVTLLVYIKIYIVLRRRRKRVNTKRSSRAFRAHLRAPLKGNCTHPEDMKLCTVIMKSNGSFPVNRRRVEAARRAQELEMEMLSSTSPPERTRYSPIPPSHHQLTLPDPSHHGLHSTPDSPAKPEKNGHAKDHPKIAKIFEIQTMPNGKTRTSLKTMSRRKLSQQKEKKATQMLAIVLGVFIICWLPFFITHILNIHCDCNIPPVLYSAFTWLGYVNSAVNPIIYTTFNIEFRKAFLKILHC

The target of this experiment is D(2) dopamine receptor (Homo sapiens) (UniProt P14416). Kind of experiment: HTS Assay for Positive Allosteric Modulators of the Human D2 Dopamine Receptor: Primary Screen for Potentiators. Also: 0% is about no effect. The conditions noted are these: HEK293 T-REx D2, calcium flux, EC20 dopamine potentiation; at 10 µM; stronger effect = higher value. In outline:
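Primary screen. Calcium kinetics in induced HEK293 T-REx D2 cells: compound pre-addition 180 s, EC20 dopamine, 180 s more.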
On the technique in general: Calcium flux is commonly read through the fluorescence of an indicator in the cells.
With `NC(=O)CSc1nc2c(oc3ccccc32)c(=O)n1Cc1ccccc1`, the potentiation was 4.88%.

For `CCCCc1nn2c(=O)cc(COC(=O)c3ccccc3NC(=O)C(C)(C)C)nc2s1`, the potentiation is 9.21%.

For the compound `Cc1nc2ccccc2n1CC(=O)N/N=C/c1cccs1`, the potentiation was 0.665%.

With `COc1ccc(-c2cn3nc(N4CCCC(C(=O)NCCCOC(C)C)C4)sc3n2)cc1` (stereo not given), the potentiation was -3.35%.

Turning to `COc1ccc(Cl)cc1-n1c(C)cc(C(=O)OCC(=O)N2CC(=O)Nc3ccccc32)c1C`, the potentiation was -19.1%.

Consider `Cc1ccc2c(=O)c(C(=O)c3ccc(F)cc3)cn(CC(=O)NC3CCCCC3)c2n1`, for which the potentiation is -9.33%.

Consider `Cc1[nH]c2ccccc2c1C(=O)COC(=O)c1c(-c2ccccc2)noc1C`, for which the potentiation is 8.38%.

For the compound `CCOC(=O)N1CCC(NC(=O)c2cnn(-c3cccc(C)c3)c2C2CCN(C(=O)OC(C)(C)C)CC2)CC1`, the potentiation was -9.08%.

For `CN1C/C(=C/c2cccs2)C(=O)/C(=C\c2cccs2)C1`, the potentiation is 41.9% (active).

With `Cc1ccc(C)c(NC(=O)c2ccc3nccnc3c2)c1`, the potentiation was 10.6%.

As for `CN(Cc1ccccc1)S(=O)(=O)c1ccc(F)c(C(=O)Nc2cccc(Cl)c2Cl)c1`, the potentiation was -2.84%.

For `COc1ccccc1CNC(=O)C(=O)NCC(c1ccco1)S(=O)(=O)c1ccc(F)cc1` (stereo not given), the potentiation was 11.5%.

For the compound `COc1ccccc1N1CCN(c2ncnc3sc(C)c(-c4ccccc4)c23)CC1`, the potentiation was 37.8% (active).

As for `COc1cccc(NC(=O)C2C(c3ccccc3)C2(Cl)Cl)c1` (stereo not given), the potentiation was -7.1%.

In the case of `Cc1cccc(NC(=O)c2ccc3nc(C(C)C)oc3c2)c1C`, the potentiation was -11.3%.

For the compound `O=C(Nc1nnc(C2CC(=O)N(c3ccc(Cl)cc3)C2)s1)c1ccco1` (stereo not given), the potentiation was -13.1%.

On to `Cn1c(=O)[nH]c(=O)c2c1nc(N1CCN(C(c3ccccc3)c3ccccc3)CC1)n2CCO`, for which the potentiation was 3.98%.

Regarding `CCOC(=O)c1ccc(NC(=O)CCS(=O)(=O)c2ccc3c(c2)oc(=O)n3C)cc1`, the potentiation is -4.33%.

`CCc1ccc(NC(=O)CCNS(=O)(=O)c2cccs2)cc1`: the potentiation is 13.5%.

`Cc1ccccc1-c1nc(SCC(=O)N(C)c2ccccc2)c2c(=O)n(C)c(=O)n(C)c2n1`: the potentiation is -12.5%.

Take `O=C(CCNC(=O)c1ccc(Br)cc1)NCCCc1ccccc1`: the potentiation is 33% (active).

Regarding `CN(c1ccc(C(=O)NCCC2=CCCCC2)cc1)S(C)(=O)=O`, the potentiation was -10.3%.

With `O=C(Nc1ccc(S(=O)(=O)N2CCCCC2)cc1)c1cnccn1`, the potentiation was 30.4% (active).

For `CCS(=O)(=O)N1CCc2cc(C(=O)N3CCN(c4ccccc4OC)CC3)ccc21`, the potentiation was 3.69%.

With `Cn1c(=O)[nH]c(=O)c2c1nc(NCCCn1ccnc1)n2Cc1cccc(Br)c1`, the potentiation was 40% (active).

On to `CC(C)c1ccc(NC(=O)NC2CCCCC2)cc1`, for which the potentiation was 4%.

As for `CCCCS(=O)(=O)c1oc(-c2cccs2)nc1S(=O)(=O)c1ccccc1`, the potentiation is 3.55%.

Take `O=C(NCc1cc(F)cc(C(F)(F)F)c1)C1CCC(=O)N(C2CCCC2)C1` (stereo not given): the potentiation was 39% (active).

On to `CC(C)(C)NS(=O)(=O)c1ccc(NC(=O)C2CCCO2)cc1` (stereo not given), for which the potentiation is 5.45%.

In the case of `COc1cc(OC)cc(C(=O)Nc2cc3nn(-c4ccccc4)nc3cc2Cl)c1`, the potentiation is 29.9%.

Take `O=C(NCCCN1CCCC1=O)c1ccc(S(=O)(=O)Nc2ccccc2)cc1`: the potentiation is 3.61%.

In the case of `CC(C)(C)c1ccc(C(=O)NCC(c2ccco2)S(=O)(=O)c2ccc(F)cc2)cc1` (stereo not given), the potentiation was 2.19%.

Consider `COc1ccc(C)cc1NC(=O)COCc1cc(-c2cccs2)on1`, for which the potentiation is 3.43%.

As for `COc1ccccc1NC(=O)C1=C(C)Nc2ncnn2C1c1sccc1C` (stereo not given), the potentiation was 14.1%.

With `CC(=O)Nc1cccc(C(=O)OCC(=O)Nc2nnc(-c3ccccc3)o2)c1`, the potentiation was 4.87%.

In the case of `CC1=NCCN1S(=O)(=O)c1cccc([N+](=O)[O-])c1`, the potentiation is 12.8%.

For `O=C1/C(=C/c2cccs2)CCc2ccccc21`, the potentiation is 1.15%.

Consider `C=CCn1c(-c2ccc(Cl)cc2)ccc(C#N)c1=O`, for which the potentiation was 40.5% (active).

Take `Cc1cccc(C(CC(=O)NCC2(c3ccccc3)CCCC2)c2ccccc2)c1O` (stereo not given): the potentiation is 8.89%.

As to `CC(C)(C)NS(=O)(=O)c1ccc(NC(=O)NC2CCCCC2)cc1`, the potentiation is 38% (active).

In the case of `COc1ccc(NC(=O)CSc2nccn2C2CCCC2)cc1OC`, the potentiation is 7.4%.

As to `CCCSc1ncc(Cl)c(C(=O)Nc2c(C(=O)Nc3ccccc3)oc3ccccc23)n1`, the potentiation was 9.52%.

In the case of `Cc1c(NC(=O)CSc2nnnn2-c2ccc(C(=O)O)cc2)c(=O)n(-c2ccccc2)n1C`, the potentiation is -3.5%.

On to `Cc1ccc(NC(=O)c2oc3ccccc3c2NC(=O)Cc2cccs2)cc1`, for which the potentiation is -10%.

`CCOC(=O)Cc1csc(NC(=O)CN(C)S(=O)(=O)c2ccc3c(c2)CCC(=O)N3)n1`: the potentiation was 43% (active).

Consider `COc1cccc(C(=O)c2sc3nc(-c4ccccc4)cc(C(F)(F)F)c3c2N)c1`, for which the potentiation is -10.4%.

On to `COc1ccccc1-c1cc(C(=O)N2CCCCC2)no1`, for which the potentiation was -22.4%.

Turning to `CCOc1ccc(NC(=S)N2CCC(N(C)CC3CCCO3)CC2)cc1` (stereo not given), the potentiation is -4.46%.

As to `Cc1ccc(NC(=O)CSc2nnc3[nH]c(=O)cc(C)n23)cc1Cl`, the potentiation is -5%.

With `COc1ccc(S(=O)(=O)c2cn(C)c3cc(N4CCCCC4)c(F)cc3c2=O)cc1`, the potentiation is -4.51%.

For `Cc1ccc(C)c(Oc2c(C(F)(F)F)oc3c(CN4CCN(C)CC4)c(O)ccc3c2=O)c1`, the potentiation is -2.95%.

Regarding `CCOC(=O)c1c(C)nc(-c2ccccc2)nc1NC(=O)C(C)C`, the potentiation is 32.3% (active).

In the case of `COc1ccc(-n2ccn(CC(=O)Nc3ccc(C)c(C)c3)c(=O)c2=O)cc1OC`, the potentiation is 6.27%.

For the compound `COc1ccc(CNC(=O)COC(=O)/C=C/c2ccc(S(=O)(=O)N3CCOCC3)cc2)cc1`, the potentiation was 33.3% (active).

As to `NC(=O)c1sc2nc3c(c(-c4ccccc4)c2c1N)CCC3`, the potentiation is 37.2% (active).

With `Nc1ncc(S(=O)(=O)Nc2ccc(OC(F)(F)F)cc2)cn1`, the potentiation was -3.21%.

In the case of `Cc1c(Cl)cccc1NC(=O)NCc1ccc(C)n1C`, the potentiation is 6.36%.

For the compound `CCOC(=O)c1ccc(NC(=S)N2CCCC2)cc1`, the potentiation was 8.15%.

On to `Cc1c(C)c2ccc(OCC(=O)N3CCN(c4cccc(Cl)c4)CC3)cc2oc1=O`, for which the potentiation was -6.58%.

For `CC1=CC(C)(C)NC(=S)N1c1ccccc1`, the potentiation was -0.583%.
